# Data as given in the supplement of paper PMC6607015.
# Where a name gives a salt, the structure may show the parent alone.
# Legend:
# Conditions in all cases: compound concentration in added solution (µM; 5 µl added to 20 µl cells): 10; 18 h
# A431 [1] = test: LBPA endosome anti-LBPA integrated intensity (sum per cell), Z-score; higher = more LBPA staining
# Method in brief: (§1)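 In duplicate 384-well imaging plates, 3,500 HeLa MZ or A431 cells in 20 µl per well were seeded onto 5 µl of 10 µM compound solution. The cells were incubated for 18 h, fixed in 4% PFA and stained with 6C4 anti-LBPA antibody, filipin, propidium iodide and CellTracker green before four 20× images were acquired per well. Values are AcuityXpress-normalised Z-scores of per-cell integrated LBPA or filipin intensity, obtained by MetaXpress segmentation over the whole cell or in LBPA endosomes.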
# HeLa MZ [2] = test: as above
# Method in brief: as §1
# A431 [3] = test: whole-cell filipin (free cholesterol) integrated intensity, Z-score; higher = more cholesterol staining
# Method in brief: as §1
# HeLa MZ [4] = test: as above
# Method in brief: as §1
# A431 [5] = test: filipin (cholesterol) integrated intensity within LBPA endosomes, Z-score; higher = more cholesterol in LBPA endosomes
# Method in brief: as §1
# HeLa MZ [6] = test: as above
# Method in brief: as §1
SMILES,LBPA endosome anti-LBPA integrated intensity (z-score) (A431 [1]),LBPA endosome anti-LBPA integrated intensity (z-score) (HeLa MZ [2]),whole-cell filipin (z-score) (A431 [3]),whole-cell filipin (z-score) (HeLa MZ [4]),filipin (z-score) (A431 [5]),filipin (z-score) (HeLa MZ [6])
O=S(=O)(O)c1cc(O)ccc1O [Ethamsylate],-0.297,0.237,0.0355,-0.226,-0.436,-0.57
C[C@H](N)[C@H](O)c1cccc(O)c1 [Metaraminol bitartrate],-0.242,-0.0318,-0.347,-0.355,-0.416,-0.505
COc1cc2nc(N(C)CCCNC(=O)C3CCCO3)nc(N)c2cc1OC (configuration not stated) [Alfuzosin hydrochloride],1.37,1.11,-0.35,-0.351,0.00526,0.128
C[N+]1(C)CCC(=C(c2ccccc2)c2ccccc2)CC1 [Diphemanil methylsulfate],-0.603,-1.21,-0.868,-0.964,-0.428,-0.688
CCN[C@H]1CN(CCCOC)S(=O)(=O)c2sc(S(N)(=O)=O)cc21 [Brinzolamide],-0.542,-0.00126,-0.549,-0.378,-0.517,-0.377
C#Cc1cccc(Nc2ncnc3cc(OCCOC)c(OCCOC)cc23)c1 [Erlotinib],1.24,2.03,-0.02,0.532,0.124,0.831
Cc1ncc(C[n+]2csc(CCO)c2C)c(N)n1 [Thiamine hydrochloride],-0.398,-0.0332,0.0289,-0.0399,-0.382,-0.539
CN1C2CCCC1CC(NC(=O)c1nn(C)c3ccccc13)C2 (configuration not stated) [Granisetron],0.179,1.05,0.826,0.449,-0.132,0.382
CC(C)N1CCN(c2ccc(OCC3COC(Cn4cncn4)(c4ccc(Cl)cc4Cl)O3)cc2)CC1 (configuration not stated) [Terconazole],3.33,2.49,1.58,1.5,3.31,4.7
COc1ccc(C(=O)NCc2ccc(OCCN(C)C)cc2)cc1OC [Itopride],-0.646,-0.657,-0.844,-0.665,-0.581,-0.36
CCCN(CCC)C(=O)C(CCC(=O)O)NC(=O)c1ccccc1 (configuration not stated) [Proglumide],-0.629,-1.36,-1.22,-0.766,-0.53,-0.607
CCCOc1ccc(C(=O)OCCN(CC)CC)cc1N [Proparacaine hydrochloride],-0.432,0.26,-0.369,-0.271,-0.454,-0.0385
CN1CCN2c3ncccc3Cc3ccccc3C2C1 (configuration not stated) [Mirtazapine],-0.296,0.0872,-0.206,0.74,-0.391,0.392
O=C(O)[C@H]1/C(=C/CO)O[C@@H]2CC(=O)N21 [Potassium clavulanate],-0.48,-0.536,0.227,-0.0014,-0.358,-0.433
CN(C)CCCO[C@@H]1[C@H]2OC(C)(C)O[C@H]2O[C@@H]1[C@H](O)CO [Amiprilose hydrochloride],-0.365,-0.384,-0.0258,-0.369,-0.415,-0.492
CCCc1ncc(C[n+]2ccccc2C)c(N)n1 [Amprolium hydrochloride],-0.558,-1.09,-0.581,-0.0131,-0.483,-0.419
CCN(CC)CCNC(=O)COc1ccc(OC)cc1 [Mefexamide hydrochloride],-0.352,0.346,-0.627,-0.811,-0.519,-0.36
CC(=O)O[C@]1(C(C)=O)CC[C@H]2[C@@H]3C=C(C)C4=CC(=O)CC[C@@H]4[C@H]3CC[C@@]21C [Nomegestrol acetate],0.292,0.691,1.29,1.28,0.654,0.778
C[C@]12C=CC(=O)C=C1CC[C@@H]1[C@@H]2[C@@H](O)C[C@@]2(C)[C@H]1CC[C@]2(O)C(=O)CO [Prednisolone],-0.285,-0.493,-0.674,-0.403,-0.432,-0.544

SMILES,LBPA endosome anti-LBPA integrated intensity (z-score) (A431 [1]),LBPA endosome anti-LBPA integrated intensity (z-score) (HeLa MZ [2]),whole-cell filipin (z-score) (A431 [3]),whole-cell filipin (z-score) (HeLa MZ [4]),filipin (z-score) (A431 [5]),filipin (z-score) (HeLa MZ [6])
CCC[C@@H]1C[C@@H](C(=O)N[C@@H]([C@H]2O[C@H](SC)[C@H](O)[C@@H](O)[C@H]2O)[C@H](C)Cl)N(C)C1 [Clindamycin hydrochloride],-0.543,-0.18,-0.979,-0.574,-0.567,-0.563
Cc1cnc(C(=O)NCCc2ccc(S(=O)(=O)NC(=O)NC3CCCCC3)cc2)cn1 [Glipizide],-0.539,0.251,-1.07,-1.32,-0.587,-0.757
CCN1CCN(C(=O)N[C@@H](C(=O)N[C@@H]2C(=O)N3[C@@H]2SC(C)(C)[C@@H]3C(=O)O)c2ccccc2)C(=O)C1=O [Piperacillin sodium salt],-0.232,-0.383,-0.0934,-0.425,-0.285,-0.478
O=C(O)Cc1ccccc1Nc1c(Cl)cccc1Cl [Diclofenac sodium],-0.542,-0.789,-0.65,-0.702,-0.505,-0.603
Cc1cccc(C)c1NC(=O)C(C)N (configuration not stated) [Tocainide hydrochloride],-0.343,-0.526,0.139,-0.393,-0.431,-0.603
Cc1nccn1CC1CCc2c(c3ccccc3n2C)C1=O (configuration not stated) [Ondansetron Hydrochloride],0.526,1.23,-0.22,0.362,-0.149,0.186
CC[C@]12CCCN3CCc4c(n(c5ccccc45)C(=O)C1)[C@@H]32 [Eburnamonine (-)],-0.525,-1.3,-0.836,-2.15,-0.422,-0.458
CC1(C)[C@@H](OC(=O)CCC(=O)O)CC[C@]2(C)[C@H]3C(=O)C=C4[C@@H]5C[C@@](C)(C(=O)O)CC[C@]5(C)CC[C@@]4(C)[C@]3(C)CC[C@@H]12 [Carbenoxolone disodium salt],-0.362,0.399,-0.0877,0.214,-0.408,-0.356
CCCC1O[C@@H]2C[C@H]3[C@@H]4CCC5=CC(=O)C=C[C@]5(C)[C@H]4[C@@H](O)C[C@]3(C)[C@]2(C(=O)CO)O1 (some centres not stated) [Budesonide],-0.313,-0.695,0.452,0.254,-0.143,0.318
CCOc1cc(CC(=O)N[C@@H](CC(C)C)c2ccccc2N2CCCCC2)ccc1C(=O)O [Repaglinide],-0.598,-1.05,0.149,0.153,-0.42,-0.591
CCCCC1(COC(=O)CCC(=O)O)C(=O)N(c2ccccc2)N(c2ccccc2)C1=O [Suxibuzone],-0.274,0.271,-0.0127,0.34,-0.358,-0.384
CCN1CCC[C@H]1CNC(=O)c1c(O)c(Cl)cc(Cl)c1OC [Raclopride],-0.484,-0.235,-0.93,-0.588,-0.489,-0.47
Clc1ccc(C(c2ccccc2Cl)C(Cl)Cl)cc1 (configuration not stated) [Mitotane],-0.586,-1.29,-0.251,-0.167,-0.511,-0.815
CNCCCC1c2ccccc2C=Cc2ccccc21 [Protriptyline hydrochloride],2.36,2.29,1.72,0.684,2.34,2.5
CN(C)CC/C=C1/c2ccccc2Sc2ccc(Cl)cc21 [Chlorprothixene hydrochloride],4.13,2.63,1.46,0.54,2.61,2.32
CCN1CCCC1CNC(=O)c1cc(S(N)(=O)=O)ccc1OC (configuration not stated) [Sulpiride],-0.472,-0.315,-0.817,-0.434,-0.518,-0.501
CC(C)(O/N=C(\C(=O)N[C@@H]1C(=O)N2C(C(=O)[O-])=C(C[n+]3ccccc3)CS[C@H]12)c1csc(N)n1)C(=O)O [Ceftazidime pentahydrate],-0.536,-0.783,-0.451,-0.099,-0.531,-0.437
N=C(NCCCCCCNC(=N)NC(=N)Nc1ccc(Cl)cc1)NC(=N)Nc1ccc(Cl)cc1 [Chlorhexidine],-0.526,-0.794,-1.08,-1.91,-0.271,-0.107
